# Assay results from PubChem BioAssay.
# Active and inactive are the calls of the source.
# Key:
# [1] = compounds binding Alexa647 anti-His antibody – biochemical, small-molecule microarray, 635 nm fluorescence, artefact control for SMM control protein annotation, primary screen (AID 1128); conditions: higher = more signal;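 further: score merges feature fluorescence with signal-to-noise for each printed compound spot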
# [2] = tested on: Human papillomavirus type 1a E7 protein (residues 1-88); assay: HPV1a E7 small-molecule binders, primary screen, biochemical, small-molecule microarray, residues 1-88, 635 nm (AID 1129); conditions: small-molecule microarray binding, fluorescence 635 nm; higher = more signal
# [3] = biological target: Focal adhesion kinase 1 (Homo sapiens) (UniProt Q05397); assay: PTK2 protein binding on printed compound slides – biochemical, small-molecule microarray, 635/667 nm fluorescence, BSA, DTT, primary screen (AID 1130); conditions: 635 nm fluorescence, higher = more signal;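 further: composite of spot emission at 667 nm and signal to noise over triplicate slides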
# Focal adhesion kinase 1 (Homo sapiens), sequence (Q05397 whole entry, looked up): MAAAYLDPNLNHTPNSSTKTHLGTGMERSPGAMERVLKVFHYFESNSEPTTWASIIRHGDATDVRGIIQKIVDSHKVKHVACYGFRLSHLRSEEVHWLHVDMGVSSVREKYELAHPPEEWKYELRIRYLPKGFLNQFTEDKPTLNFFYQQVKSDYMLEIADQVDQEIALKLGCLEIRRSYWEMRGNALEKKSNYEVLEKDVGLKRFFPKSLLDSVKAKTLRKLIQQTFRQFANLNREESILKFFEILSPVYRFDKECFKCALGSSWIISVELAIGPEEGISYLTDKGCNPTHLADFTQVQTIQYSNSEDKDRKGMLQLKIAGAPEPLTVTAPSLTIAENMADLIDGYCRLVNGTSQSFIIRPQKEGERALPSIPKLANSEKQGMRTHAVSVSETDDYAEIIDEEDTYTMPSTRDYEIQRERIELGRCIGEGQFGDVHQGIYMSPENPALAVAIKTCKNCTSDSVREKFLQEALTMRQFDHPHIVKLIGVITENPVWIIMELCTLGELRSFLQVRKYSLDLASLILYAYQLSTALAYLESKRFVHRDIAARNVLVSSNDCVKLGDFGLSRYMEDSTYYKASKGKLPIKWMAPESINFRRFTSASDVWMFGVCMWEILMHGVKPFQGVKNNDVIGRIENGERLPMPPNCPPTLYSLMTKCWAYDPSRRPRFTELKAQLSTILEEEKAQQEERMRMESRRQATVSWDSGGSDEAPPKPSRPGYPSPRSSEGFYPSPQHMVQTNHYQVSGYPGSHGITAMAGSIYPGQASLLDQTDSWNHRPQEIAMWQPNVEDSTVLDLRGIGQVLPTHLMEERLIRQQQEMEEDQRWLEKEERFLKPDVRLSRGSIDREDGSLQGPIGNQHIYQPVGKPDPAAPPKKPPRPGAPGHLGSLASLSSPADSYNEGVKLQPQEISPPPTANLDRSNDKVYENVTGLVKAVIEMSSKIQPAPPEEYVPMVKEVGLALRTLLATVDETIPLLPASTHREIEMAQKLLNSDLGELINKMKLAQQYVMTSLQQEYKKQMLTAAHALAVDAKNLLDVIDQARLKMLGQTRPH
# [4] = tested on: Fibrinogen (Alexa647-labelled); assay: Alexa647-fibrinogen binding to printed small molecules – biochemical, small-molecule microarray, 635/667 nm fluorescence, artefact control for SMM control-protein annotation, profiling panel (AID 1131); conditions: fibrinogen-A647 binding fluorescence, higher = more signal;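 further: z-score merges 667 nm fluorescence with per-spot signal-to-noise over triplicate slides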
# [5] = biological target: Follistatin (Homo sapiens) (UniProt P19883); assay: FST protein binding to printed compounds – biochemical, small-molecule microarray, 635/667 nm fluorescence, primary screen (AID 1132); conditions: 635 nm fluorescence, higher = more signal
# Follistatin (Homo sapiens), sequence (P19883 whole entry, looked up): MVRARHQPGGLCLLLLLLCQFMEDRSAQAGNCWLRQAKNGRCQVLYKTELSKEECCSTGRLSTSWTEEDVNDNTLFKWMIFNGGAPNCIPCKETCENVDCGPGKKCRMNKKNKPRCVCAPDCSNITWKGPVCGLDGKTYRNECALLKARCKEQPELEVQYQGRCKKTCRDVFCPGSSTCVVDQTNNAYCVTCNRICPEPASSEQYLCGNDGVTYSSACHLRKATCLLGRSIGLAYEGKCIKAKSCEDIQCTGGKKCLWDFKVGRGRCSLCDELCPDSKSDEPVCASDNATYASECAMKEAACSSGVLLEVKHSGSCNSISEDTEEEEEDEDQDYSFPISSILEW
# [6] = biological target: Fibroblast growth factor 2 (Homo sapiens) (UniProt P09038); assay: basic fibroblast growth factor binding to printed compounds – biochemical, small-molecule microarray, 635/667 nm fluorescence, primary screen (AID 1133); conditions: FGF2, fluorescence 635/667, higher = more signal
# Fibroblast growth factor 2 (Homo sapiens), sequence (P09038 whole entry, looked up): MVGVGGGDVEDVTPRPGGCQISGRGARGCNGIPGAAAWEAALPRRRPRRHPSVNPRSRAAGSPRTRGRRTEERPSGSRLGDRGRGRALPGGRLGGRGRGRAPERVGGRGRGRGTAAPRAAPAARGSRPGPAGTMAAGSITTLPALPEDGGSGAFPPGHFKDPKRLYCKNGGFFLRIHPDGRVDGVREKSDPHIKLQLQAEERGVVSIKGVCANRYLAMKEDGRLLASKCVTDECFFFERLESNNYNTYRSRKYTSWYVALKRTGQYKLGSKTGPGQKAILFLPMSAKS
# [7] = JC-1 mitochondrial potential readout, lung cancer cells – cell-based, A549, JC-1 fluorescence, basal, 24 h, 100 nL, profiling panel (AID 1138); conditions: higher = more signal;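 further: A549 lung adenocarcinoma cells under basal conditions with no added stimulus; test concentration not given here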
# [8] = tested on: Lefty1; assay: Lefty1 protein binding to printed compounds – biochemical, small-molecule microarray, 635/667 nm fluorescence, primary screen (AID 1139); conditions: fluorescence 635/667, higher = more signal
# [9] = tested on: wheat germ agglutinin (Triticum aestivum), Alexa647-labelled; assay: Alexa647-WGA lectin binding to printed small molecules – biochemical, small-molecule microarray, 635/667 nm fluorescence, artefact control for SMM control-protein annotation, profiling panel (AID 1140); conditions: WGA-A647 binding, 635 nm fluorescence, higher = more signal;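 further: score merges 667 nm feature emission with signal to noise over triplicate slides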
# [10] = biological target: Luciferin 4-monooxygenase (Photinus pyralis) (UniProt P08659); assay: inhibition of purified Photinus pyralis luciferase – biochemical, luminescence, purified enzyme, 2006 set, primary screen (AID 1141); conditions: purified firefly luciferase, SteadyGlo luminescence, 30 min; higher = more signal, called active from +8 up or from −8 down;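 further: cell-free assay with purified firefly luciferase at 100 ng per well in PBS; test concentration not given here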
# Luciferin 4-monooxygenase (Photinus pyralis), sequence (P08659 whole entry, looked up): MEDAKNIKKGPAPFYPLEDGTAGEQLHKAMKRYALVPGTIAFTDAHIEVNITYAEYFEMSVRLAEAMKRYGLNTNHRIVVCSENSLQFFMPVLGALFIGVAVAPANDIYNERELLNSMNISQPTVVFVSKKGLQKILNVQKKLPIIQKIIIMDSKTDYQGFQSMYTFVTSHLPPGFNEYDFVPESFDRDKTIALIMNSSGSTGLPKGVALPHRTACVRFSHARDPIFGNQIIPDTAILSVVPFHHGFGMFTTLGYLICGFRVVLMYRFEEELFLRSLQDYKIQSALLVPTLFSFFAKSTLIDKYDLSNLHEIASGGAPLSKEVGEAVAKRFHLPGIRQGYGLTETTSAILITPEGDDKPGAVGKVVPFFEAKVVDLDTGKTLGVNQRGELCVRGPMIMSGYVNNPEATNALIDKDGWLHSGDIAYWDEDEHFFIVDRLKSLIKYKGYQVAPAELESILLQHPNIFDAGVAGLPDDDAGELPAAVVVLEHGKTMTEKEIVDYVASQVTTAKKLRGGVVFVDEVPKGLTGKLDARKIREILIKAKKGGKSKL
Structure (SMILES),composite z-score [1],composite z-score [2],composite z-score [3],composite z-score [4],composite z-score [5],composite z-score [6],z-score [7],composite z-score [8],composite z-score [9],z-score [10]
C=CCN1C(=O)[C@@]2(O[C@@H](CCO)[C@H]([Si](C)(C)c3ccc(OC)cc3)[C@H]2C)c2cc(N3CCOC3=O)ccc21,2.38,1.15,0.246,0.768,-0.354,-0.25,-0.658,0.0949,0.486,-1.03 (inactive)
COc1cc(NN2C(C(O)c3ccccc3)C=CC3C(=O)N(C)C(=O)C32)cc(OC)c1OC (stereo not given),0.981,1.19,0.681,0.959,0.756,0.216,-0.109,0.229,1.23,-1.69 (inactive)
Nc1cc(Br)ccc1C(=O)O,1.28,0.319,0.5,0.777,0.181,0.372,1.28,-0.0916,0.863,-1.1 (inactive)
[N-]=[N+]=Nc1ccccc1[C@@H]1OC(c2ccc(OCCCO)cc2)=N[C@]1(Cc1ccccc1)C(=O)NCc1ccccc1,1.27,1.17,0.763,0.798,0.852,0.409,-1.63,0.491,1.36,-5.74 (inactive)
CCCNC(=O)[C@@]1(C)c2ccccc2C(=O)N(Cc2ccccc2)[C@H]1c1ccc(CO)cc1,1.8,0.0323,1.28,-0.872,-0.571,-0.258,1.03,-0.975,-0.231,-1.18 (inactive)
CCCC=C(CCC)[C@@H](NC(=O)CCc1ccccc1)c1ccc(C(F)(F)F)cc1,0.608,1.16,0.398,0.973,0.809,0.94,3.02,0.17,0.71,1.31 (inactive)
Cc1ccc(S[C@]2(C(=O)NC(C)C)CC(=O)N(Cc3ccccc3Cl)[C@@H]2c2ccc(CO)cc2)cc1,0.568,0.424,-0.092,0.54,-0.568,-1.27,-0.718,-1.56,0.762,-0.426 (inactive)
C#C[C@@H](CC)O[Si](C#CCCCC#N)(C(C)C)C(C)C,2.55,0.0253,0.278,-0.014,-0.295,0.895,0.168,0.232,-0.0711,-0.732 (inactive)
COc1ccc(C(O)C2C=CC3C(=O)N(c4ccccc4)C(=O)C3N2Nc2ccccc2)cc1 (stereo not given),0.85,1.08,0.72,1.01,0.955,0.0088,0.204,0.817,1.1,-0.182 (inactive)
COc1ccc(C(=O)Nc2cccc(CN3C(=O)[C@]4(O[C@H](CCn5cc([C@H](O)c6ccccc6)nn5)[C@@H]([Si](C)(C)c5ccc(OC)cc5)[C@@H]4C)c4ccccc43)c2)cc1,1.07,0.514,0.31,0.242,1.19,0.348,0.456,0.752,0.12,0.889 (inactive)
CS(=O)(=O)CCOC(=O)C1=CC(CCCO)=CC(C2CC2)N(Cc2cccc(OC(F)(F)F)c2)C=C1C(=O)OCCS(C)(=O)=O (stereo not given),1.96,0.852,0.386,0.701,-0.0478,-0.256,1.62,0.126,0.927,-1.6 (inactive)
CN1C(=O)[C@@H]2[C@@H](CC(COc3ccccc3)=C([C@H](O)CCc3ccccc3)[C@@H]2CO)C1=O,-0.203,-0.438,-0.147,-0.163,0.009,0.364,2.02,-0.0412,0.488,-1.4 (inactive)
CC(C)=CCCC(C)=CC(O)C1C=CC2C(=O)N(c3ccccc3)C(=O)C2N1Nc1ccccc1F (stereo not given),1.55,1.03,0.789,0.988,0.462,-0.617,-0.4,0.278,0.327,2 (inactive)
C=CC1c2cc(O)c(OC)cc2CCN1Cc1ccc([N+](=O)[O-])o1 (stereo not given),3,-0.354,-0.426,0.66,0.138,-0.0471,1.3,-0.807,1.39,-1.6 (inactive)
NC(=O)N1C(=O)C2C(C1=O)C1C=C(CCCO)C2C(C2CC2)N1Cc1cccc(OC(F)(F)F)c1 (stereo not given),0.589,0.469,-0.0719,0.948,0.173,-0.314,0.541,0.341,0.94,-1.4 (inactive)
COCCOC(=O)N1C(=O)[C@@]2(c3cc(C#CC4=CCCCC4)ccc31)[C@H](C(=O)N1CCCCCCC1)[C@H]1C(=O)O[C@H](c3ccccc3)[C@H](c3ccccc3)N1[C@@H]2c1ccc(OCCO)cc1,0.119,1.13,0.605,0.806,1.23,0.426,-1.22,0.79,0.956,-0.866 (inactive)
C=CCOC(=O)[C@H]1[C@@H]2C(=O)O[C@@H](c3ccccc3)[C@@H](c3ccccc3)N2[C@@H](c2ccc(OCCOC(=O)[C@H]3C[C@H]4C(=O)N[C@@H](CCCCNC(C)=O)C(=O)N4[C@H]3c3cccc(OCCO)c3)cc2)[C@]12C(=O)Nc1ccc(I)cc12,1.3,1.15,0.439,0.808,1.3,1.68,-1.46,1.55,0.0811,-0.33 (inactive)
[N-]=[N+]=NCc1ccccc1[C@H]1OC(c2ccc(OCCCO)cc2)=N[C@@]1(Cc1ccccc1)C(=O)NCCN1CCOCC1,2.04,1.26,0.514,0.915,1.33,1.63,1.87,0.332,0.531,-3.29 (inactive)
COCCOC(=O)N1C(=O)[C@@]2(c3ccccc31)[C@H](c1ccccc1OCCO)N1[C@H](c3ccccc3)[C@H](c3ccccc3)OC(=O)[C@H]1[C@@H]2C(N)=O,1.93,1.18,0.502,0.955,1.4,1.57,-0.206,1.01,0.64,0.0559 (inactive)
C[C@@H]1ON(c2ccc(I)cc2)[C@H](c2ccc(OC(=O)OC(C)(C)C)cc2)[C@H]1C(=O)N1C(=O)OC[C@H]1Cc1ccccc1,0.955,1.13,-0.0457,0.966,0.61,0.255,0.386,0.445,0.348,-0.695 (inactive)
C=C(C(=O)CC[C@H](OC(=O)c1ccccc1-c1ccccc1C(=O)O)c1ccccc1OCCO)C(C)C,-0.0781,0.909,0.0778,-0.115,0.991,1.24,0.743,1.01,0.423,-1.29 (inactive)
C=C(COC)/C(=C/C[C@H](OC(C)=O)c1cccc(OCCO)c1)c1cnc2ccccc2c1,0.18,1.02,-0.105,0.246,1.46,1.57,1.05,1.53,1.14,-1.06 (inactive)
[N-]=[N+]=NCc1ccccc1[C@H]1OC(c2ccc(OCCCO)cc2)=N[C@@]1(CCS(=O)(=O)c1ccccc1)C(=O)NCc1ccccc1,1.41,1.2,0.13,0.941,1.36,0.623,0.453,0.189,0.703,-1.41 (inactive)
